# Assay results as given in paper PMC4336329 (PLoS ONE, 2015).
# The campaign covered roughly 310,000 compounds. About 14,000 (4.5%) showed an effect of 50% or more. The effect is printed as a negative number. What follows is part of a selection rich in strong results, with near analogues and random picks from the rest.
# Molecular target: human ether-à-go-go-related gene (hERG) potassium channel (human, UniProt Q12809)
# Assay: primary screen, population patch clamp on CHO cells stably expressing hERG; higher = less effect of the substance
# 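Further: peak tail current of the secondary pulse compared with the same well before compound.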
# Sequence of human ether-à-go-go-related gene (hERG) potassium channel (Q12809 whole entry, looked up): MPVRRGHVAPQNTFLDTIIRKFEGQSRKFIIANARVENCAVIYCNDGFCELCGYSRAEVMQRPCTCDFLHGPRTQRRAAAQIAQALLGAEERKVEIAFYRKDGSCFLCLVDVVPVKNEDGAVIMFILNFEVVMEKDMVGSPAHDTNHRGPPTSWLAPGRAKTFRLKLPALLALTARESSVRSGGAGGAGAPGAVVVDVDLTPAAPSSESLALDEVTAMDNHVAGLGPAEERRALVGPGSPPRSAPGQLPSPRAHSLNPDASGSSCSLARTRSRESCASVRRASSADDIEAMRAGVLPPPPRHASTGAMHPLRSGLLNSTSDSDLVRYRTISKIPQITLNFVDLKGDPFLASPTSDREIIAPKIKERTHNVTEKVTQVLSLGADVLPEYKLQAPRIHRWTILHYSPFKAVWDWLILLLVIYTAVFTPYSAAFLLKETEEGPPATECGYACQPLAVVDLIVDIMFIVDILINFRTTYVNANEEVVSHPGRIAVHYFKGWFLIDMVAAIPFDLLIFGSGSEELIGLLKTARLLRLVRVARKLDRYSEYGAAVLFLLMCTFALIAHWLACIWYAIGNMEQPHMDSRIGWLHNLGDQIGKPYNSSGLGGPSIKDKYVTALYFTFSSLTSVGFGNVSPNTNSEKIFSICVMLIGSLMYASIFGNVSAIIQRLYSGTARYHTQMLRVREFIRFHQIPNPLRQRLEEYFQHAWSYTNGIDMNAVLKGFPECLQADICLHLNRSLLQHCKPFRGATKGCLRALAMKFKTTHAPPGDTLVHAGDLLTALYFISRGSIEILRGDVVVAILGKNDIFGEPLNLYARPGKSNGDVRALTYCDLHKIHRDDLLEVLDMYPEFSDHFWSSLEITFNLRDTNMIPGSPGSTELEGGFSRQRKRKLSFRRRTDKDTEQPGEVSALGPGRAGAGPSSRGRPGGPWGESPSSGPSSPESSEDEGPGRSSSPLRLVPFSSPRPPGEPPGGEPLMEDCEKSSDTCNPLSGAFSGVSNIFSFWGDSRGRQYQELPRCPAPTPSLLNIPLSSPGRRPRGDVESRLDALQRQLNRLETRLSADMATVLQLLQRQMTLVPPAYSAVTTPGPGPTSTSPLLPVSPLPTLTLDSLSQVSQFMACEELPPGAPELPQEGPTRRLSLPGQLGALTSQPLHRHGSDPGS
row,Compound,"hERG current change (%, negative = inhibition) at 10uM [%]"
1,Cc1ccc(/C=C2\SC(=S)N(CCC(=O)NNS(=O)(=O)c3ccc(C)cc3)C2=O)cc1,28.8
2,COc1cccc(N(CC(=O)NCc2ccco2)C(=O)CCC(=O)Nc2nccs2)c1,1.6
3,CCc1nnc2n1N=C(c1ccc([N+](=O)[O-])cc1)CS2,-65.5
4,CCN(CC)c1ccc(C=O)c(OC)c1,-9.16
5,Cc1ccc(S(=O)(=O)N2CCN(C(=O)c3ccc(COc4ccccc4)o3)CC2)cc1,-0.773
6,Cn1cc(CN2CCCC(CO)C2)c(-c2ccc(Oc3ccccc3)cc2)n1 (stereo not drawn),-26.2
7,O=C(OCCOc1ccccc1Cl)c1ccc(-n2cnnn2)cc1,-19.2
8,O=C(Nc1ccc(Br)cc1)/C(=C/c1cccc([N+](=O)[O-])c1)NC(=O)C1CCCCC1,-16
9,CCC(C)N(CC(=O)NCc1ccc(OC)cc1)C(=O)c1csnn1 (stereo not drawn),-18.3
10,O=C(NCCCN1CCCCCC1)c1ccc2c(Cl)c3c(nc2c1)CCCC3,-53
11,CC(C)=N/N=C(\c1cccc([N+](=O)[O-])c1)C12CN3CN(CN(C3)C1)C2,7.66
12,Cc1[nH]c2ccccc2c(=O)c1CN1CCCCCC1,-7.41
13,C/C(=N\NC(=O)c1cc(-c2cccc([N+](=O)[O-])c2)n[nH]1)c1ccc(F)cc1,8.28
14,CCOC(=O)c1c(NC(=S)Nc2ccc(Cl)cc2)sc2c1CCN(C)C2,-74.2
15,COc1cccc(CSc2nnnn2-c2ccc(O)cc2)c1,-18.5
16,C=CCOc1ccc(C(=O)n2cc(C(=O)OC)c3ccccc32)cc1,9.62
17,O=C(c1ccc(Cn2c(=O)[nH]c3ccccc3c2=O)cc1)N1CCN(c2ccc(F)cc2)CC1,-15.5
18,Cc1ccc(C)c(Cn2c3ccccc3c3cnn(CC(=O)NCCN4CCOCC4)c(=O)c32)c1,-45
19,COc1ccc(C(C)=O)cc1COC(=O)c1cc(C)nc2ccccc12,13.6
20,COc1ccc(C2c3c(oc4ccccc4c3=O)C(=O)N2CCCN2CCOCC2)cc1 (stereo not drawn),-7.15
21,CC1Cc2nc(SCC(=O)N3CCCC3)n(C)c(=O)c2S1 (stereo not drawn),-7.79

row,Compound,"hERG current change (%, negative = inhibition) at 10uM [%]"
1,Cc1cccc(NC(=O)COc2cccc3c2CCN(Cc2ccccc2)C3=O)c1C,-5.8
2,N#Cc1ccc(CSc2nnc(-c3ccccc3)n2Cc2ccco2)cc1,-26.8
3,CCCCn1c(C)c(C(=O)OCC)c2c(CN3CCOCC3)c(O)ccc21,-55.9
4,Cc1ccccc1NC(=O)NC1(C(=O)NCC2CCCO2)CCCCC1 (stereo not drawn),17.5
5,O=C1CCCN1c1cc(Cl)ccc1Cl,2.17
6,COc1ccc(C(=O)NCC(=O)NCC(=O)OCC(=O)c2ccc(C)cc2)cc1,4.23
7,Cc1ccc(C(=O)N2CCN(c3ccc(C(F)(F)F)cn3)CC2)cc1,-0.62
8,CN(Cc1ccccc1N1CCCC1)C(=O)c1cc2cc(Cl)ccc2o1,-13.4
9,O=C(CCN1C(=O)/C(=C/c2ccc(F)cc2)SC1=S)NCCCn1ccnc1,-63.6
10,COc1ccccc1N1CCN(C(=O)CCCC2=NS(=O)(=O)c3ccccc3N2)CC1,2.62
11,COc1ccccc1/C=C/C(=O)N1CCC(c2ccccc2)C1 (stereo not drawn),-4.29
12,O=C(NCC(c1ccco1)N1CCc2ccccc21)c1ccccc1 (stereo not drawn),-3.78
13,COc1ccc2c(=O)c3c(=O)n(Cc4ccco4)c(-c4ccccc4)nc3oc2c1,-32.2
14,COc1ccc(C(=O)COC(=O)CCCC(=O)NC2CCCCC2)cc1,2.77
15,CC(C)CN1CCN(Cc2nc3ccccc3s2)CC1CCO (stereo not drawn),-56.8
16,COC(=O)C1=C(C(=O)OC)SC2(S1)C(C(=O)OC)=C(C(=O)OC)SC1=C2c2cc(C)ccc2NC1(C)C,14.3
17,O=C(COc1ncnc2ccccc12)Nc1ccc(Cl)c(S(=O)(=O)N2CCOCC2)c1,-13.5
18,COc1ccc(CN(CCCN2CCOCC2)C(=O)Nc2cccc(Cl)c2)cc1OC,-39.3
19,O=[N+]([O-])c1cccc(N(CC(O)CN2CCCCC2)S(=O)(=O)c2ccccc2)c1 (stereo not drawn),-43.8
20,CCOC(=O)C1(CCOc2ccccc2)CCN(Cc2cc(OC)c(O)cc2Cl)CC1,-69.2
21,Cc1cc(O)c(-c2n[nH]c3c2C(c2cccc(O)c2)N(Cc2cccnc2)C3=O)cc1Cl (stereo not drawn),11.4

row,Compound,"hERG current change (%, negative = inhibition) at 10uM [%]"
1,CN(CCNC(=O)C1CCN(S(=O)(=O)c2cnc[nH]2)CC1)Cc1ccccc1,12.6
2,COc1ccc(C(CNC(=O)c2cc(S(=O)(=O)NCc3ccccc3)ccc2C)N2CCOCC2)cc1 (stereo not drawn),-19
3,COc1ccccc1CCN1CCCC(CN(C)C(=O)c2ccoc2)C1 (stereo not drawn),-51.2
4,O=C(COC(=O)c1ccc(O)cc1)Nc1ccc2[nH]c(=O)[nH]c2c1,2.48
5,Cc1cc2ccccn2c1C(=O)c1ccc(NN)c([N+](=O)[O-])c1,-6.4
6,O=C1c2ccccc2C(=O)C12OC2c1cccc2ccccc12 (stereo not drawn),-69.2
7,CCO[C@@H]1OC(C(=O)N2CCN(Cc3ccc4c(c3)OCO4)CC2)=C[C@H](C2CCCCC2)[C@H]1CCCO,-17.8
8,O=C(CCCn1c(=O)c2cccn2c2cccnc21)NCc1cccc(Br)c1,-13.8
9,Cc1c(CCO)sc[n+]1CC(=O)OC12CC3CC(CC(C3)C1)C2.[Cl-],19.8
10,O=C(NCCCn1ccnc1)/C(=C\c1ccccc1Cl)NC(=O)c1ccccc1,-41.2
11,O=S(=O)(Nc1nc(-c2ccccc2)cs1)c1cc(Cl)ccc1Cl,18.3
12,CCNC(=S)N1CCC(C(=O)c2ccc(Cl)cc2)CC1,-16.8
13,O=P(O)(O)CCP(=O)(c1ccccc1)c1ccccc1,9.46
14,CCCCOC(=O)C(C)Sc1n[nH]c(=O)[nH]c1=O (stereo not drawn),-5.93
15,Cc1ccc2nc(-c3cccnc3)c(NC3CCCC3)n2c1,-19.7
16,CCOc1ccc(S(=O)(=O)Nc2ccc(C(=O)NCC(c3ccco3)N3CCCCC3)cc2)cc1 (stereo not drawn),-25.1
17,CSc1cccc(CN2CCN(CCc3ccccc3)C(CCO)C2)c1 (stereo not drawn),-80.4
18,O=C(NCc1ccc2c(c1)OCO2)C1CCCN1C(=O)Nc1ccc(Cl)cc1 (stereo not drawn),-17.4
19,Cc1ccc(-c2nc(NCCCO)c3ccccc3n2)cc1,-41.2
20,CCOc1ccc2nc(NCCCNC(=O)c3cc(OC)c(OC)c(OC)c3)c(C#N)cc2c1,-51.3
21,Cl.NCCSC1CC(=O)N(c2ccc(F)cc2)C1=O (stereo not drawn),17

row,Compound,"hERG current change (%, negative = inhibition) at 10uM [%]"
1,O=C(COc1ccc(Cl)cc1Br)N1CCN(S(=O)(=O)c2ccccc2)CC1,-9.19
2,O=C(Nc1cccnc1)c1cc(-c2ccc(Br)cc2)nc2ccccc12,-2.53
3,CCNC(=S)N1CCC(NC(=O)c2ccco2)CC1,6.16
4,CCCN1CCC(N(CCc2ccccc2)Cc2ccccc2)CC1,-72.2
5,COc1ccc(C)cc1S(=O)(=O)NCCc1ccccc1,-28.3
6,CC(=O)c1ccc(NC(=O)C(C)Nc2ccc(Cl)cc2)cc1 (stereo not drawn),-4.45
7,O=C1CSC(c2ccncc2)N1Cc1ccc(F)cc1 (stereo not drawn),1.53
8,COc1ccc(CN(C)C(=O)c2cccc(Oc3ccccc3)c2)c(OC)c1OC,-20.6
9,O=C(NCc1ccccc1)C1=C[C@H](c2csc3ccccc23)C[C@H](OCCCCO)O1,-12.5
10,Cc1ccc(N(CCCCN2C(=O)c3ccccc3C2=O)C(=O)c2cccc([N+](=O)[O-])c2)cc1,-59.5
11,C/C(=N\NC(=O)CNC(=O)c1cccs1)c1ccc(Cl)c(Cl)c1,-2.25
12,COc1ccc(NC(=O)CN2CCN(Cc3ccc4c(c3)OCO4)CC2)cc1OC.O=C(O)C(=O)O,-17.4
13,CC(=NCCc1c[nH]c2ccccc12)c1c(O)n(Cc2ccccc2)c(=O)[nH]c1=O,0.859
14,O=C(NCCCn1ccnc1)c1noc2c1CCCC2,-41.8
15,CC(C)N1C(=O)CC(Nc2ccc(N3CCOCC3)cc2)C1=O (stereo not drawn),2.64
16,Cc1ccc(NC(=O)Nc2c(C)n(C)n(-c3ccccc3)c2=O)cc1C,13.1
17,CC(C)(CNC(=O)c1ccc(-c2cccc(C(F)(F)F)c2)o1)N1CCOCC1,-76.3
18,CN(C(=O)CSc1nnnn1-c1ccc(O)cc1)C1CCS(=O)(=O)C1 (stereo not drawn),14.8
19,CC1=C(C(=O)OCc2ccccc2)C(c2ccc(C)o2)C2=C(CCCC2=O)N1 (stereo not drawn),-23.7
20,O=C(Nc1cc(Cl)cc(Cl)c1)c1cccc(OC(F)F)c1,-2.79
21,CCC(=O)Nc1ccc(Cl)c(NC(=O)c2ccc([N+](=O)[O-])cc2)c1,-5.07
